Data from PubChem BioAssay (Tox21).
Values without a mark were called inactive. Inconclusive results are not listed. Where a call stands in place of a potency, no number is given. Active and inactive are the calls of the source. Calls follow the shape of the dose curve; as a rule, active = well fitted curve in the direction sought with a large enough effect in the repeat runs; inconclusive = weak or mixed curves; inactive = no such curve, though single readings can be large; an effect the other way counts as inactive or inconclusive.

Test: A CellTox Green Cytotoxicity Assay to monitor cytotoxicity in HepG2 cells - 0 hour (AID 1224882); also: nearly all actives have a fitted effect of over 35% in size; also: potency is read from the fitted curve at half-maximal effect
Conditions: CellTox Green fluorescence; series mostly up to 76.8 µM
Method in brief: (§1)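 Fluorescent DNA-binding dye, 600 HepG2 cells/well, 5 h preincubation then compound in DMSO; same plates read at 0–40 h, 37 C.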
In the case of `CO/N=C(/C(=O)N[C@@H]1C(=O)N2C(C(=O)O)=C(COC(N)=O)CS[C@H]12)c1ccco1`, the Potency is reported as “inactive”. For `COc1ccc(OC(=O)N(CC(=O)O)Cc2ccc(OCCc3nc(-c4ccccc4)oc3C)cc2)cc1`, the Potency was “inactive”. In the case of `O=C(O)CCc1nc(-c2ccccc2)c(-c2ccccc2)o1`, the Potency is reported as “inactive”. For `CCC(OCCCOC)OC(C)=O` (stereo unspecified), the Potency was “inactive”. With `CC1=C(Br)C(=O)C(Br)=C/C1=C(/c1ccccc1S(=O)(=O)O)c1cc(Br)c(O)c(Br)c1C` the Potency was “inactive”. With `CC1=Nc2ccc3ccccc3c2C1(C)C` the Potency was “inactive”. With `CCCCN1CCCC1C(=O)Nc1c(C)cc(C)cc1C` (stereo unspecified) the Potency was 23.9 µM (active). In the case of `CN1C(=O)N(c2ccccc2Br)Cc2cnc(Nc3ccc4c(c3)OCC(CO)O4)nc21` (stereo unspecified), the Potency is reported as “inactive”. With `CC(C)C(O)(c1ccc(OC(F)(F)F)cc1)c1cncnc1` (stereo unspecified) the Potency was “inactive”. With `CC(CCC(=O)O)C(=O)O` (stereo unspecified) the Potency was “inactive”. With `CN1C(=O)c2ccccc2C1=O` the Potency was “inactive”. For `CCOc1ccccc1O[C@H](c1ccccc1)[C@H]1CNCCO1`, the Potency was “inactive”. With `CCCCCC#CC(=O)OC` the Potency was “inactive”. For `NCCNCCO`, the Potency was “inactive”. In the case of `COC(=O)C1=C(C)NC(C)=C(C(=O)O[C@@H]2CCCN(Cc3ccccc3)C2)[C@@H]1c1cccc([N+](=O)[O-])c1`, the Potency is reported as “inactive”. For `COc1cc(N)c(Cl)cc1C(=O)NC1CCN(CCCOc2ccc(F)cc2)CC1OC` (stereo unspecified), the Potency was “inactive”. For `CS(=O)(=O)c1ccc(-c2cn3ccccc3n2)cc1`, the Potency was “inactive”.

Test: A CellTox Green Cytotoxicity Assay to monitor cytotoxicity in HepG2 cells - 32 hour (AID 1224883); also: nearly all actives have a fitted effect of over 50% in size; also: potency is read from the fitted curve at half-maximal effect
Conditions: CellTox Green fluorescence; series mostly up to 76.8 µM
Method in brief: as §1
With `CCOC(=O)c1ccc(O)c(O)c1` the Potency was “inactive”. For `O=C(OCC(O)CO)c1ccccc1Nc1ccnc2cc(Cl)ccc12` (stereo unspecified), the Potency was 9.52 µM (active). With `Nc1nc2ccc([N+](=O)[O-])cc2s1` the Potency was 43.6 µM (active).

Test: A CellTox Green Cytotoxicity Assay to monitor cytotoxicity in HEK293 cells - 8 hour (AID 1224884); also: nearly all actives have a fitted effect of over 35% in size; also: potency is read from the fitted curve at half-maximal effect
Conditions: CellTox Green fluorescence; series mostly up to 76.8 µM
Method in brief: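 Homogeneous no-lysis format: HEK293 cell suspension mixed with CellTox Green reagent, seeded, incubated 5 h at 37 C/5% CO2, then dosed by pintool with compound in DMSO.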
For `Cc1ccc(Cl)c(Nc2ccccc2C(=O)O)c1Cl`, the Potency was “inactive”. With `Cc1cc(=O)c2c(O)c3c(O)cc(=O)c4c3c3c(cc(O)c1c23)C(C)(C)C=4O` the Potency was 7.37 µM (active). With `CCOC(=O)c1ccc(O)c(O)c1` the Potency was “inactive”. For `CCCCCCCCOc1ccc(C(=O)O)cc1`, the Potency was “inactive”. In the case of `CC1CC(OC(=O)C(O)c2ccccc2)CC(C)(C)N1C` (stereo unspecified), the Potency is reported as “inactive”. With `CC(C)(C)C(=O)C(=O)O` the Potency was “inactive”. For `CCC1(CO)COCOC1`, the Potency was “inactive”. In the case of `O=c1cc(-c2ccccc2)oc2cc(O)cc(O)c12`, the Potency is reported as “inactive”. In the case of `CC[C@]1(O)C[C@H]2CN(CCc3c([nH]c4ccccc34)[C@@](C(=O)OC)(c3cc4c(cc3OC)N(C=O)[C@H]3[C@@](O)(C(=O)OC)[C@H](OC(C)=O)[C@]5(CC)C=CCN6CC[C@]43[C@@H]65)C2)C1`, the Potency is reported as “inactive”. In the case of `OC(CCN1CCCC1)(c1ccccc1)C1CCCCC1` (stereo unspecified), the Potency is reported as “inactive”. In the case of `CCOC(=O)c1ccc(C#Cc2ccc3c(c2)C(C)(C)CCS3)nc1`, the Potency is reported as “inactive”. For `COC(=O)[C@H]1[C@H]2C[C@@H]3c4[nH]c5cc(OC)ccc5c4CCN3C[C@H]2C[C@@H](OC(=O)/C=C/c2ccc(O)c(OC)c2)[C@@H]1OC`, the Potency was 19 µM (active). With `O=C1c2ccccc2C(=O)C1(O)O` the Potency was “inactive”. In the case of `Nc1nnc(-c2ccc([N+](=O)[O-])o2)o1`, the Potency is reported as “inactive”. With `Oc1ccc(Cl)c2cccnc12` the Potency was “inactive”. In the case of `CCCCCCCC/C=C\CCCCCCCCO`, the Potency is reported as “inactive”. For `O=C(OCC(O)CO)c1ccccc1Nc1ccnc2cc(Cl)ccc12` (stereo unspecified), the Potency was “inactive”. In the case of `CC(CC1c2ccccc2CCc2ccccc21)CN(C)C` (stereo unspecified), the Potency is reported as “inactive”. In the case of `C[C@H]1C[C@H](O)c2ccsc2S1(=O)=O`, the Potency is reported as “inactive”. With `CO/N=C(/C(=O)N[C@@H]1C(=O)N2C(C(=O)O)=C(COC(N)=O)CS[C@H]12)c1ccco1` the Potency was “inactive”. With `COc1ccc(OC(=O)N(CC(=O)O)Cc2ccc(OCCc3nc(-c4ccccc4)oc3C)cc2)cc1` the Potency was “inactive”. For `CC(CN(C)C)C(C)(O)Cc1ccc(Cl)cc1` (stereo unspecified), the Potency was “inactive”. With `COC(=O)c1nc(Cl)c(Cl)nc1N` the Potency was “inactive”. With `O=C(O)CCc1nc(-c2ccccc2)c(-c2ccccc2)o1` the Potency was “inactive”. In the case of `CCC(OCCCOC)OC(C)=O` (stereo unspecified), the Potency is reported as “inactive”. In the case of `CC1=C(Br)C(=O)C(Br)=C/C1=C(/c1ccccc1S(=O)(=O)O)c1cc(Br)c(O)c(Br)c1C`, the Potency is reported as “inactive”. In the case of `CCCCN1CCCC1C(=O)Nc1c(C)cc(C)cc1C` (stereo unspecified), the Potency is reported as 15.1 µM (active). In the case of `CN1C(=O)N(c2ccccc2Br)Cc2cnc(Nc3ccc4c(c3)OCC(CO)O4)nc21` (stereo unspecified), the Potency is reported as “inactive”. For `CC(C)C(O)(c1ccc(OC(F)(F)F)cc1)c1cncnc1` (stereo unspecified), the Potency was “inactive”. With `CC(CCC(=O)O)C(=O)O` (stereo unspecified) the Potency was “inactive”. In the case of `CN1C(=O)c2ccccc2C1=O`, the Potency is reported as “inactive”. For `CCOc1ccccc1O[C@H](c1ccccc1)[C@H]1CNCCO1`, the Potency was “inactive”. With `CCCCCC#CC(=O)OC` the Potency was “inactive”. In the case of `NCCNCCO`, the Potency is reported as “inactive”. With `COC(=O)C1=C(C)NC(C)=C(C(=O)O[C@@H]2CCCN(Cc3ccccc3)C2)[C@@H]1c1cccc([N+](=O)[O-])c1` the Potency was “inactive”. In the case of `COc1cc(N)c(Cl)cc1C(=O)NC1CCN(CCCOc2ccc(F)cc2)CC1OC` (stereo unspecified), the Potency is reported as “inactive”. In the case of `CS(=O)(=O)c1ccc(-c2cn3ccccc3n2)cc1`, the Potency is reported as “inactive”.

Test: qHTS RealTime-Glo MT Cell Viability Assay in HepG2 cells - 16 hour (AID 1224885); also: nearly all actives have a fitted effect of over 50% in size
Conditions: RealTime-Glo luminescence; series mostly up to 76.8 µM
Method in brief: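 Tox21 10K library screened in qHTS format on HepG2 cells carrying RealTime-Glo reagents. Compounds were added after a 5 h preincubation, and the luminescent signal from continuous culture was measured repeatedly during 40 h treatment.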
For `Cc1ccc(Cl)c(Nc2ccccc2C(=O)O)c1Cl`, the Potency was “inactive”. Work on `Cc1cc(=O)c2c(O)c3c(O)cc(=O)c4c3c3c(cc(O)c1c23)C(C)(C)C=4O` yielded an activity change, negative = cytotoxic of -19% [at 15.8 µM]. For `NC1[C@H]2CN(c3nc4c(cc3F)c(=O)c(C(=O)O)cn4-c3ccc(F)cc3F)C[C@@H]12` (stereo partly specified), the Potency was “inactive”. In the case of `CCOC(=O)c1ccc(O)c(O)c1`, the Potency is reported as “inactive”. For `CCCCCCCCOc1ccc(C(=O)O)cc1`, the Potency was “inactive”. In the case of `CC1CC(OC(=O)C(O)c2ccccc2)CC(C)(C)N1C` (stereo unspecified), the Potency is reported as “inactive”. With `CC(C)(C)C(=O)C(=O)O` the Potency was “inactive”. With `CCC1(CO)COCOC1` the Potency was “inactive”. In the case of `CC[C@]1(O)C[C@H]2CN(CCc3c([nH]c4ccccc34)[C@@](C(=O)OC)(c3cc4c(cc3OC)N(C=O)[C@H]3[C@@](O)(C(=O)OC)[C@H](OC(C)=O)[C@]5(CC)C=CCN6CC[C@]43[C@@H]65)C2)C1`, the Potency is reported as “inactive”. In the case of `OC(CCN1CCCC1)(c1ccccc1)C1CCCCC1` (stereo unspecified), the Potency is reported as “inactive”. With `CCOC(=O)c1ccc(C#Cc2ccc3c(c2)C(C)(C)CCS3)nc1` the Potency was “inactive”. In the case of `COC(=O)[C@H]1[C@H]2C[C@@H]3c4[nH]c5cc(OC)ccc5c4CCN3C[C@H]2C[C@@H](OC(=O)/C=C/c2ccc(O)c(OC)c2)[C@@H]1OC`, the Potency is reported as “inactive”. With `O=C1c2ccccc2C(=O)C1(O)O` the Potency was “inactive”. For `Oc1ccc(Cl)c2cccnc12`, the Potency was “inactive”. For `CCCCCCCC/C=C\CCCCCCCCO`, the Potency was “inactive”. For `O=C(OCC(O)CO)c1ccccc1Nc1ccnc2cc(Cl)ccc12` (stereo unspecified), the Potency was “inactive”. In the case of `Nc1nc2ccc([N+](=O)[O-])cc2s1`, the Potency is reported as “inactive”. For `CC(CC1c2ccccc2CCc2ccccc21)CN(C)C` (stereo unspecified), the Potency was “inactive”. In the case of `C[C@H]1C[C@H](O)c2ccsc2S1(=O)=O`, the Potency is reported as “inactive”. In the case of `CO/N=C(/C(=O)N[C@@H]1C(=O)N2C(C(=O)O)=C(COC(N)=O)CS[C@H]12)c1ccco1`, the Potency is reported as “inactive”. In the case of `COc1ccc(OC(=O)N(CC(=O)O)Cc2ccc(OCCc3nc(-c4ccccc4)oc3C)cc2)cc1`, the Potency is reported as “inactive”. For `CC(CN(C)C)C(C)(O)Cc1ccc(Cl)cc1` (stereo unspecified), the Potency was “inactive”. For `O=C(O)CCc1nc(-c2ccccc2)c(-c2ccccc2)o1`, the Potency was “inactive”. In the case of `CCC(OCCCOC)OC(C)=O` (stereo unspecified), the Potency is reported as “inactive”. For `CC1=C(Br)C(=O)C(Br)=C/C1=C(/c1ccccc1S(=O)(=O)O)c1cc(Br)c(O)c(Br)c1C`, the Potency was “inactive”. With `CC1=Nc2ccc3ccccc3c2C1(C)C` the Potency was “inactive”. In the case of `CCCCN1CCCC1C(=O)Nc1c(C)cc(C)cc1C` (stereo unspecified), the Potency is reported as “inactive”. In the case of `CC(C)C(O)(c1ccc(OC(F)(F)F)cc1)c1cncnc1` (stereo unspecified), the Potency is reported as “inactive”. In the case of `CC(CCC(=O)O)C(=O)O` (stereo unspecified), the Potency is reported as “inactive”. In the case of `CN1C(=O)c2ccccc2C1=O`, the Potency is reported as “inactive”. For `CCOc1ccccc1O[C@H](c1ccccc1)[C@H]1CNCCO1`, the Potency was “inactive”. With `CCCCCC#CC(=O)OC` the Potency was “inactive”. With `NCCNCCO` the Potency was “inactive”. In the case of `COc1cc(N)c(Cl)cc1C(=O)NC1CCN(CCCOc2ccc(F)cc2)CC1OC` (stereo unspecified), the Potency is reported as “inactive”.
